Where “and” joins values, the source holds several entries; their conditions need not be identical. Equal entries are not always repeated. Screen size: about 360,000 compounds; about 11,000 (3.1%) were called active. Entries that show only a call come without a potency. About 4% were inconclusive and are not listed. Calls follow the shape of the dose curve; as a rule, active = well fitted inhibition curve with a large enough effect; inconclusive = small, poorly fitted or top-dose-only effect; inactive = no such curve, though single readings can be large or run the other way. The full list was thinned out, with actives kept by preference.
Target: Schistosoma mansoni thioredoxin glutathione reductase (TGR) (UniProt Q962Y6)
Experiment: qHTS Assay for the Inhibitors of Schistosoma Mansoni Peroxiredoxins; also: nearly all actives have a fitted effect of over 60% in size
Conditions: purified TGR, DTNB reduction, TNB absorbance 405 nm; series mostly up to 114 µM
Method in brief: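 TGR 20 nM + NADPH 100 uM (dispensed conc.), cpd preinc 15 min RT; start with NADPH (500 uM addition) then DTNB (15 mM addition). Kinetic TNB absorbance, 405 nm filter. Four-parameter Hill fit across titration.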
Potency is read from the fitted curve at half-maximal effect.

| SMILES | Potency |
| --- | --- |
| Cc1cc(C)c2oc(-c3cccc(NC(=O)c4cccc(F)c4)c3C)nc2c1 | inactive |
| O=C(CSc1nc2ccccc2nc1Cc1ccccc1)N1CCCCC1 | inactive |
| Cc1nc2sc3c(c2c(=O)n1NC(=O)CCl)CCCC3 | 39.8 µM (active) |
| COc1cccc(CNCCSc2nnnn2C)c1OCc1ccccc1Cl | inactive |
| COc1cccc(-c2nc(CS(=O)(=O)CC(=O)N3CCN(c4cc(C)ccc4C)CC3)c(C)o2)c1 | inactive |
| CCCCOc1ccc(C(C)(O)CCN2CCOCC2)cc1 (stereo not drawn) | inactive |
| Cc1cccc(NC(=O)N2CCC(CN3CCc4ccccc4C3)CC2)c1C | inactive |
| CCCCCCC(O)(CCN1CCCCC1)c1ccccc1 (stereo not drawn) | inactive |
| CC(=O)c1c(C)n(S(=O)(=O)c2ccc(Cl)cc2)c2ccc(NS(=O)(=O)c3ccc(Cl)cc3)cc12 | inactive |
| CCOc1ccc(C2C(C#N)=C(N)N(N(C)C)C3=C2C(=O)CCC3)cc1 (stereo not drawn) | inactive |
| COc1ccc(NS(=O)(=O)c2ccc(NC(=S)NC(=O)CC(C)C)cc2)cc1 | inactive |
| O=C(Cc1ccccc1)NNC1CC(=O)N(c2ccc(Br)cc2)C1=O (stereo not drawn) | inactive |
| O=C(NCC1CCCO1)/C(=C\c1ccco1)NC(=O)c1ccccc1 (stereo not drawn) | inactive |
| Cc1ccc2c(=O)c(C(=O)c3ccc(Cl)cc3)cn(CC(=O)NC3CCCCC3)c2n1 | inactive |
| Cc1ccc(Nc2c(-c3ccc(Cl)cc3)nc3sccn23)c(C)c1 | inactive |
| CN(C)/C=C1\C=C(c2ccccc2)OC1=O | 22.4 µM (active) |
| Cc1ccc(Cl)cc1N(C)C(=O)C1CCCN(c2ncnc3onc(-c4ccc(F)cc4)c23)C1 (stereo not drawn) | inactive |
| CCO[C@@H]1OC(C(N)=O)=C[C@H](c2ccc(Br)cc2)[C@H]1CCCO | inactive |
| CCOC(=O)c1ccc(NC(=O)C2CCN(S(=O)(=O)c3ccc4c(c3)CCCC(=O)N4)CC2)cc1 | inactive |
| COc1ccc(OCC(=O)Nc2cccc(C(=O)OCc3cc(=O)n4nc(C)sc4n3)c2)cc1 | inactive |
| COc1cc(Br)cc(/C=N/c2ncn[nH]2)c1O | inactive |
| COc1ccc(C(c2nnnn2Cc2cccs2)N2CCN(c3ccccc3)CC2)cc1OC (stereo not drawn) | 44.7 µM (active) |
| COc1ccc(N2CCN(C(c3cc4ccc(C)cc4[nH]c3=O)c3nnnn3C3CCCC3)CC2)cc1 (stereo not drawn) | inactive |
| COc1ccc(CCNC2=CC(=O)CC(C)(C)C2)cc1 | inactive |
| CCc1ccc(S(=O)(=O)c2nnn3c2nc(NCc2ccccc2OC)c2cc(Cl)ccc23)cc1 | inactive |

| SMILES | Potency |
| --- | --- |
| CCOc1ccc(C(=O)CCN2CCOCC2)cc1 | 2.82 µM (active) |
| Cc1ccc(SCC(=O)NC(=O)NCc2ccco2)c(C)c1 | inactive |
| Nn1c(SCC(=O)Nc2nccs2)nnc1-c1ccco1 | inactive |
| CN1CCc2nc(SC(C(=O)O)c3ccccc3)c(C#N)c(-c3cccs3)c2C1 (stereo not drawn) | 39.8 µM (active) |
| CC(C)c1ccc(NC(=O)c2cc(S(=O)(=O)N3CCc4ccccc4C3)ccc2F)cc1 | inactive |
| Cc1ccc(-c2ccc(CCC(=O)O)n2-c2ccc(C(N)=O)cc2)cc1 | 12.6 µM (active) |
| O=C(NC(=S)Nc1cccc(-c2ccc(CO)o2)c1)c1cccs1 | 20 µM (active) |
| COC(=O)c1ccc(NC(=O)CCc2c(C)nc3c(c(C)nn3-c3ccc(C)cc3)c2C)cc1 | inactive |
| CN(C)C(CNC(=O)c1cccc(S(=O)(=O)Nc2ccc(Br)cc2)c1)c1ccco1 (stereo not drawn) | 35.5 µM (active) |
| S=C(NCCc1ccccc1)NCC1CCCO1 (stereo not drawn) | inactive |
| COc1ccc2c(C(=O)c3ccc(C)cc3)n(CCC(N)=O)[n+]([O-])c2c1 | inactive |
| COc1ccc(-c2nc3c4ccccc4n(CC(=O)Nc4ccc(C(C)=O)cc4)c(=O)n3n2)cc1 | inactive |
| CC1Cc2cc(S(=O)(=O)CCC(=O)NCc3ccc(Cl)cc3)ccc2N1C(=O)C1CC1 (stereo not drawn) | inactive |
| O=C(Nc1ccc(S(=O)(=O)Nc2ccccn2)cc1)c1ccccc1 | inactive |
| COc1ccc(NC(=O)CSc2nc3ccccc3n2CC(=O)N2CCCCC2C)cc1 (stereo not drawn) | inactive |
| C1=C(N2CCOCC2)/C(=C/c2nc3ccccc3[nH]2)CC1 | 5.62 µM (active) |
| Cc1cc(C(=O)NNC(=S)Nc2ccccc2C)cs1 | inactive |
| CCCCn1c(N)c(N(CC)C(=O)/C=C/c2ccco2)c(=O)[nH]c1=O | 22.4 µM (active) |
| COc1ccccc1-c1noc(CSc2nnc(-c3ccccc3)n2-c2ccc(C)c(C)c2)n1 | inactive |
| Cc1ccc2cccc(NC(=O)c3cccc4ccccc34)c2n1 | inactive |
| Cc1c(NC(=O)Nc2ccc(F)c(Cl)c2)c(=O)n(-c2ccccc2)n1C | inactive |
| COc1cccc(C(=O)NC2=NC(c3ccc(N(C)C)cc3)CC(=O)N2)c1 (stereo not drawn) | inactive |
| O=[N+]([O-])c1cc(C(F)(F)F)ccc1NN=C1CCCC1 | inactive |
| CCOC(=O)c1c(C)[nH]c(CCC(=O)NCCCN2CCN(c3cccc(Cl)c3)CC2)c1C | inactive |
| CC(C)(C)C(=O)CSc1ccc(S(=O)(=O)N2CCCC2)cn1 | inactive |

| SMILES | Potency |
| --- | --- |
| O=S(=O)(c1ccc(Br)cc1)c1nc(-c2ccccc2)oc1NCc1cccnc1 | inactive |
| Cc1cccc(Cc2c(C)nc3nc(SCc4ccccc4Cl)nn3c2C)c1 | inactive |
| O=C(CCc1nnc(Cc2ccc3c(c2)OCO3)o1)NCCc1ccccc1Cl | 31.6 µM (active) |
| CC[N+](C)(CC)CCC[n+]1c(-c2ccccc2)c2cc(N)ccc2c2ccc(N)cc21 | 39.8 µM (active) |
| CCOc1ccc(-c2nonc2NC(=O)c2oc3ccc(CC)cc3c2C)cc1 | inactive |
| Cc1ccc(C)c(Cn2c(CCCNC(=O)C3CCCCC3)nc3ccccc32)c1 | inactive |
| CN(C)[C@@H]1C(=O)C(C(N)=O)=C(O)[C@@]2(O)C(=O)C3=C(O)c4c(O)ccc(Cl)c4[C@@H](O)[C@H]3C[C@@H]12 | 39.8 µM (active) |
| O=C1CCCCC1C(=O)c1ccccc1 (stereo not drawn) | inactive |
| CNC(=O)c1c(NC(NC(=O)c2ccco2)C(=O)c2ccc(Cl)cc2)sc2c1CCCC2 (stereo not drawn) | 25.1 µM (active) |
| Cc1ccc(C)c(NC(=O)CSC2=Nc3ccccc3N=C(c3ccc(F)cc3)C2)c1 | inactive |
| COc1cc(OC)cc(C(=O)Nc2c(C(=O)Nc3ccc(F)cc3)oc3ccccc23)c1 | inactive |
| COc1cc(NC(=O)c2cc(C3CC3)nc3c2c(C)nn3-c2ccccc2)cc(OC)c1 | inactive |
| Cc1cccn2c(=O)c3cc(C(=O)NC(C)c4ccccc4)c(=N)n(CCCO)c3nc12 (stereo not drawn) | inactive |
| Cc1cccc2nc(-c3ccc(Cl)s3)c(Nc3ccc4c(c3)OCCO4)n12 | inactive |
| CCCN(CCC)CCCNC(=O)Cn1ncc2c3ccccc3n(Cc3ccccc3)c2c1=O | inactive |
| Cc1ccc(/C=C/C(=O)OCC(=O)NCc2ccc(Cl)cc2)o1 | 25.1 µM (active) |
| CC(=O)Nc1ccc(NC(=O)C2CCCN(S(=O)(=O)c3ccc4c(c3)CCCC(=O)N4)C2)cc1 (stereo not drawn) | inactive |
| O=C(NNC(=O)c1ccco1)Nc1ccccc1 | inactive |
| O=C(Cn1c[n+](CC(=O)c2ccc([N+](=O)[O-])cc2)cn1)c1ccc([N+](=O)[O-])cc1 | 10 µM (active) and 44.7 µM (active) |
| COc1ccc(CS(=O)/C(Cl)=C(/Cl)C(=O)Nc2ccc(OC)nc2)cc1 (stereo not drawn) | 0.447 µM (active) |
| Cc1ccccc1NC(=S)NNC(=O)c1cccc(Br)c1 | inactive |
| O=C(CC1N=C2c3ccccc3N=C(SCc3ccc(F)cc3)N2C1=O)NCc1cccs1 (stereo not drawn) | inactive |
| COC(=O)c1nc(NC(=O)c2ccc(Cl)cc2)n[nH]1 | 39.8 µM (active) |
| O=S(=O)(c1ccc(Cl)cc1)c1nnn2c1nc(NC1CCCC1)c1sccc12 | inactive |
| Cc1ccc(Nc2nc3ccccc3nc2-n2nc(C)cc2C)c(Cl)c1 | inactive |

| SMILES | Potency |
| --- | --- |
| O=c1[nH]c2cc(Br)ccc2n2cccc12 | inactive |
| O=C(NNC(=S)Nc1ccc(Br)cc1Cl)c1ccco1 | inactive |
| COc1ccc(NC(=O)C(=O)NCc2ccco2)cc1 | inactive |
| CC(OC(=O)c1ccc2ccccc2n1)C(=O)c1ccccc1 (stereo not drawn) | inactive |
| COc1cccc(C(=O)NC2(C(F)(F)F)C(=O)Nc3c2c(=O)[nH]c(=O)n3-c2ccc(C)cc2)c1 (stereo not drawn) | inactive |
| Cc1cc(C)cc(OCC(=O)Nc2nc(-c3ccc(F)cc3)ns2)c1 | inactive |
| COc1cc2nc(SCC(=O)Nc3ccccc3F)n3nc(-c4ccccc4)nc3c2cc1OC | inactive |
| Cc1c(Cl)cccc1NC(=O)Cn1cc(C(=O)c2cccs2)c2ccccc21 | inactive |
| Cc1oc2ccc(O)c(CN3CCOCC3)c2c1C(=O)Nc1cccc(Cl)c1C | inactive |
| COc1ccccc1C(=O)N/C(=C/c1ccc2c(c1)OCO2)C(=O)Nc1cccc(C(=O)O)c1 | inactive |
| O=[N+]([O-])c1ccc(N/N=C2/CCCCC2c2ccccn2)c([N+](=O)[O-])c1 (stereo not drawn) | 8.91 µM (active) |
| Cc1ccc(OCC(=O)Nc2ccccc2C(=O)NC2CC2)cc1C | 35.5 µM (active) |
| COc1ccc(Cl)cc1NC(=O)CCC(=O)c1ccc(C)cc1 | inactive |
| COc1ccc(Cl)cc1NC(=O)Cn1nc(-c2ccc(C)cc2)n(C)c1=S | inactive |
| CCOC(=O)COc1cc(OCC(=O)OCC)c2c(=O)cc(-c3ccccc3)oc2c1 | inactive |
| CCC1CCCCN1S(=O)(=O)c1ccc(NC(=O)c2cc(=O)c3ccccc3o2)cc1 (stereo not drawn) | inactive |
| COc1ccc(-n2c(C)nc3c(cnn3-c3ccc(F)cc3)c2=O)cc1 | inactive |
| CCOc1ccc(CCNC(=O)Cn2nc(CC)n3c(cc4sc(CC)cc43)c2=O)cc1OCC | inactive |
| COc1cccc(NC(=O)Nc2ccc3c(c2)N(C)C(=O)c2ccccc2S3)c1 | inactive |
| COc1ccc(N(C)C(=O)CCS(=O)(=O)c2cccc3nsnc23)cc1 | inactive |
| O=C(CSCc1cnn(-c2ccccc2)c1-n1cccc1)NCc1ccc(Cl)cc1 | inactive |
| COc1ccc(C(=O)OCC(=O)N2CC(=O)Nc3ccccc32)cc1Br | inactive |
| CC(C)(C)c1ccc(C(=O)NNC(=O)Cc2ccccc2)cc1 | inactive |

Source: PubChem BioAssay AID485364 (National Center for Advancing Translational Sciences (NCATS), 2010)
